# Reference: PubChem BioAssay AID720708 (National Center for Advancing Translational Sciences (NCATS), 2013)
# About 660 (0.18%) of roughly 360,000 compounds were called active. Inconclusive results (about 2%) are left out. The sample as a whole holds a higher share of actives than the screen did. A number with no mark means an inactive call. The call rests on the fitted dose curve; in most records, active means well fitted inhibition curve with a large enough effect; inconclusive means small, poorly fitted or top-dose-only effect; inactive means no such curve, though single readings can be large or run the other way.
# Target: Rap guanine nucleotide exchange factor 4 (Homo sapiens) (UniProt Q8WZA2)
# Test: qHTS for Antagonist of cAMP-regulated guanine nucleotide exchange factor 2 (EPAC2): primary screen; further: nearly all actives have a fitted effect of over 45% in size
# Settings: EPAC2 GEF exchange of Rap1B-BODIPY-GDP, fluorescence; series mostly up to 114 µM; activity, negative = inhibition: at the top concentration
# Source text: In multi-cellular eukaryotic organisms, the effects of cAMP are transduced by two ubiquitously-expressed intracellular cAMP receptors, the classic protein kinase A/cAMP-dependent protein kinase (PKA/cAPK) and the more recently discovered exchange protein directly activated by cAMP/cAMP-regulated guanine nucleotide exchange factor (EPAC/cAMP-GEF). Both PKA and EPAC are ubiquitously expressed in all tissues, and an increase in intracellular cAMP levels will lead to the activation of both PKA and EPAC. Therefore, careful dissections of the individual role and relative contribution of EPAC and PKA within the overall cAMP signaling in various model systems are critical for further elucidating the mechanism of cAMP signaling. To date no EPAC-specific antagonists and agonist, as well as isoform-specific agonists have been reported, and developing EPAC-specific pharmacological probes to determine the physiological functions that EPAC play in the overall cAMP-mediated signaling remains a major challenge within the research field. Furthermore, identified regulators of EPAC may lead to new mechanism-based therapeutic strategies specifically targeting the EPAC / cAMP-signaling components as EPAC has been implicated to play important roles in major human pathological conditions such as diabetes, heart disease, and cancer.
# This qHTS will be used to screen the Molecular Libraries Small Molecule Repository (MLSMR) as a concentration-titration series using the NCGC unique quantitative screening (qHTS) platform to find inhibitors for EPAC2. In addition, this assay will also be used as a counterscreen for the EPAC1 qHTS. This fluorescent based assay is developed and validated for EPAC2 that measures exchange using EPAC effector Rap1 complex with BODIPY-GDP, a GDP analog with a tethered fluorophores. Inhibitors are identified by monitoring the change in fluorescence signal as the exchanged free BODIPY-GDP has a reduced fluorescence compared to Rap1-bound BODIPY-GDP. Decrease in signal (inhibition) is the desired outcome for the EPAC2 antagonist while no activity in this assay is desired for the EPAC1 antagonist counterscreen.
# NIH Chemical Genomics Center [NCGC]
# NIH Molecular Libraries Probe Centers Network [MLPCN]
# Assay Submitter (PI): Xiaodong Cheng, The University of Texas, Medical Branch
# Briefly, three uL of reagents (100 nM EPAC2, 250 nM RAP1B-BODIPY-GDP, 50 uM GDP) were dispensed into a 1536-well Greiner black solid-bottom medium binding assay plate. Controls and test compounds (23 nL) were transferred to the plate via a Kalypsys pin tool equipped with a 1536-pin array. The plates were centrifuged at 1,000 rpm for 15 seconds followed by 5 minute incubation at room temperature. The assay plates were read at 5 minute intervals for 30 minutes in the ViewLux plate reader using 480nm excitation and 540nm emission filters. The results were normalized to the agonist positive control ATA and DMSO.
# On the % scale 0 is the no-effect control and ±100 the full control effect; potency means the concentration at half of the fitted maximal effect.
# Chain of Rap guanine nucleotide exchange factor 4 (Homo sapiens) (Q8WZA2 whole entry, looked up): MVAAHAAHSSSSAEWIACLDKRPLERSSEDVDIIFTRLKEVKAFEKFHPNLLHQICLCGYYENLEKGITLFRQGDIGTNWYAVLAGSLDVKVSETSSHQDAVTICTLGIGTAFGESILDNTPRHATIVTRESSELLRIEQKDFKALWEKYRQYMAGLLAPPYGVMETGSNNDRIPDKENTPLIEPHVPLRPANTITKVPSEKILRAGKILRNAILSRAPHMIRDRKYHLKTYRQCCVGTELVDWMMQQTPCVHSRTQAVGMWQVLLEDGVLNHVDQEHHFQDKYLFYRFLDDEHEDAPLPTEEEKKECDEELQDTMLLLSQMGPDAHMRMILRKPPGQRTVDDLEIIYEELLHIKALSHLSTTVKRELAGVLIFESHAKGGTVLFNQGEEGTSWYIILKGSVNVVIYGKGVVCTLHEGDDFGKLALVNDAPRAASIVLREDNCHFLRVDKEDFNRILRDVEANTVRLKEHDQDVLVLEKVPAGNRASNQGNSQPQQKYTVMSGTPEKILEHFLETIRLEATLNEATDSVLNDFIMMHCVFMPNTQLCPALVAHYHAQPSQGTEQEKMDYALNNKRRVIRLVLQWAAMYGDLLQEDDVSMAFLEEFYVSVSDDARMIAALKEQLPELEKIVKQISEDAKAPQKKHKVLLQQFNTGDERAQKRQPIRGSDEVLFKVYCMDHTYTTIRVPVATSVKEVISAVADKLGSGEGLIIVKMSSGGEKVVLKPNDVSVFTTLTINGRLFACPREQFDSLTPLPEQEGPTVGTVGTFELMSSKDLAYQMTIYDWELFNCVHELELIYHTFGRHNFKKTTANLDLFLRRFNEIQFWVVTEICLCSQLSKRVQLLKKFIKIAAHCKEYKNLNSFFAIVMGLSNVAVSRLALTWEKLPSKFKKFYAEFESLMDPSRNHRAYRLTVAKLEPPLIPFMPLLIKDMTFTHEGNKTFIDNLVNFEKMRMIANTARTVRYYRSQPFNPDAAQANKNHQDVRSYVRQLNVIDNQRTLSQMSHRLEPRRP
SMILES,"activity, negative = inhibition",Potency
Cn1c(O)c(C(=Nc2ccc(F)cc2)c2ccccc2)c(=O)n(C)c1=O,13.4%,–
CCOP(=O)(OCC)C(NC(=O)c1ccc(C)cc1)C(Cl)(Cl)Cl (stereo not given),8.74%,–
CCOC(=O)[C@]12Cc3ccccc3[C@H]1N(C1CCCCC1)C(=O)c1cc(OC)ccc12,–,3.16 µM (active)
COC(=O)C(c1ccccc1)N1CCCCCC1 (stereo not given),12.7%,–
O=C(OCCN1CCOCC1)C1(c2ccccc2)CCCC1,-2.62%,–
COC(=O)C1=C(c2cc3ccccc3s2)C[C@@H]2CC[C@H]1N2C(=O)NCc1cccc2ccccc12,-8.1%,–
CC(c1ccccc1)(c1ccccc1)c1ccncc1,–,35.5 µM (active)
CCOP(=O)(OCC)C(Cc1ccccc1)N=C(c1ccccc1)c1ccccc1 (stereo not given),–,35.5 µM (active)
C[C@]12CC[C@H](O)C[C@H]1CC[C@@H]1C2CC[C@]2(C)[C@@H](C3=CC(=O)OC3)[C@@H](O)C[C@]12O (stereo not given in full),-0.19%,–
O=C(CN1CCCCC1)Nc1ccc(Br)cc1C(=O)c1ccccc1Cl,-0.013%,–
CCCC[N+]1(C)C2CC(OC(=O)C(CO)c3ccccc3)CC1C1OC12 (stereo not given),-8.66%,–
CN(c1ccccc1)c1ccc([N+](=O)[O-])c2nonc12,-14.7%,–
Oc1cc2c(cc1CN1CCN(c3ccccc3)CC1)OCO2,1.4%,–
Cc1ccc(-n2c(O)c(C=NCC3CCCO3)c(=O)[nH]c2=O)c(C)c1 (stereo not given),-6.22%,–
O=C(NC(c1ccc(Cl)cc1)P(=O)(Oc1ccccc1)Oc1ccccc1)OCc1ccccc1 (stereo not given),16.5%,–
CC(=O)N(C1=NCCCS1)c1ccccc1F,9.69%,–
CC1=CC(=Cc2sc3ccccc3[n+]2C)C=C(C)O1,3.92%,–
CCOP(=O)(OCC)C(NC(=O)c1ccc(OC)cc1)C(Cl)(Cl)Cl (stereo not given),2.33%,–
ClC(Cl)(Cl)c1ccccc1,-7.81%,–
COC(=O)N1C(c2ccccc2)C1c1ccccc1 (stereo not given),–,31.6 µM (active)
